Experimental data as given in the supplement of paper PMC13380429.

Test system: Vero E6 infected with SARS-CoV-2
Test: inhibition of SARS-CoV-2 cytopathic effect; higher = more antiviral protection, active = above 15
Conditions: 48 h

Measured: inhibition of SARS-CoV-2 cytopathic effect

CN1CCN(c2nc3ccccc3nc2Cl)CC1
inactive: 1 nM -3.46% | 8.33 nM -0.96% | 100 nM -3.46% | 833.33 nM 0.73% | 10000 nM 5.89%

O=C(O)[C@H](O)[C@@H](O)[C@H](O[C@@H]1O[C@H](CO)[C@H](O)[C@H](O)[C@H]1O)[C@H](O)CO [maltobionic-acid]
inactive: 1 nM -0.69% | 8.33 nM -2.72% | 100 nM -1.55% | 833.33 nM -3.61% | 10000 nM -1.2%

O=C(Nc1ccc(Br)cc1)c1cc(Br)cc(Br)c1O [tribomsalan]
inactive: 1 nM -1.03% | 8.33 nM -3.93% | 100 nM -1.03% | 833.33 nM -0.02% | 10000 nM 6.65%

c1ccc(CCCCN2CCC(c3ccccc3)CC2)cc1
inactive: 1 nM -1.33% | 8.33 nM -0.15% | 100 nM 2.71% | 833.33 nM 1.08% | 10000 nM -0.99%

C[N+]1(C)CCC(OC(=O)C(O)(c2ccccc2)C2CCCC2)C1 (stereo not given) [glycopyrrolate]
inactive: 1 nM -3.43% | 8.33 nM -1.27% | 100 nM -0.55% | 833.33 nM -0.2% | 10000 nM -1.06%

O[C@@H](CN1CCNCC1)Cn1c2ccc(Br)cc2c2cc(Br)ccc21 [BAX-channel-blocker]
inactive: 1 nM 10.2% | 8.33 nM 4.29% | 100 nM 2.27% | 833.33 nM 2.49% | 10000 nM -21.9%

CC(=O)[C@@]1(O)CC[C@H]2[C@@H]3C=C(Cl)C4=CC(=O)[C@@H]5C[C@@H]5[C@]4(C)[C@H]3CC[C@@]21C
inactive: 1 nM -4.45% | 8.33 nM -5.77% | 100 nM -6.29% | 833.33 nM -6.05% | 10000 nM -4.41%

CC(=O)c1cc([N+](=O)[O-])c(Sc2ccc(F)cc2F)s1
active: 10000 nM 19.6%
inactive: 1 nM -0.55% | 8.33 nM 1.74% | 100 nM 0.23% | 833.33 nM -0.14%

OCCNCCCOc1cccc(Cl)c1Cl
inactive: 1 nM 1.41% | 8.33 nM 0.45% | 100 nM 1.26% | 833.33 nM 0.42% | 10000 nM -19.6%

CCCS(=O)(=O)Nc1ccc(F)c(C(=O)c2c[nH]c3ncc(-c4ccc(Cl)cc4)cc23)c1F [vemurafenib]
inactive: 1 nM 3.98% | 8.33 nM 1.81% | 100 nM -0.86% | 833.33 nM 2.45% | 10000 nM 4.29%

CO/N=C1\CN(c2nc3c(cc2F)c(=O)c(C(=O)O)cn3C2CC2)CC1CN (stereo not given) [gemifloxacin]
inactive: 1 nM -4.74% | 8.33 nM -3.09% | 100 nM 0.76% | 833.33 nM 1.02% | 10000 nM 5.76%

CC(C)n1c(/C=C/[C@@H](O)C[C@@H](O)CC(=O)O)c(-c2ccc(F)cc2)c2ccccc21 [fluvastatin]
inactive: 1 nM -0.24% | 8.33 nM -1.21% | 100 nM 1.75% | 833.33 nM -1.33% | 10000 nM 2.61%

COc1ccc([C@@H]2CC(=O)c3c(O)cc(O[C@@H]4O[C@H](CO)[C@@H](O)[C@H](O)[C@H]4O[C@@H]4O[C@@H](C)[C@H](O)[C@@H](O)[C@H]4O)cc3O2)cc1O [neohesperidin]
inactive: 1 nM -2.2% | 8.33 nM 0.62% | 100 nM 2.24% | 833.33 nM -0.64% | 10000 nM -3.03%

Oc1cccc(-c2c3nc(c(-c4cccc(O)c4)c4ccc([nH]4)c(-c4cccc(O)c4)c4nc(c(-c5cccc(O)c5)c5ccc2[nH]5)CC4)C=C3)c1 [temoporfin]
inactive: 1 nM -0.78% | 8.33 nM 3.96% | 100 nM -0.62% | 833.33 nM -2.48% | 10000 nM -5.99%

CC(C)N(CCC(C(N)=O)(c1ccccc1)c1ccccn1)C(C)C (stereo not given) [disopyramide]
inactive: 1 nM -2.08% | 8.33 nM -2.32% | 100 nM -1.92% | 833.33 nM -0.48% | 10000 nM -5.17%

N[C@@H](CC(=O)Nc1ccc(Oc2cc(F)c(F)cc2Br)cc1)C(=O)O
inactive: 1 nM -3.45% | 8.33 nM -0.99% | 100 nM -1.17% | 833.33 nM -3.56% | 10000 nM 6.38%

CN(C)CCN1C(=O)c2cccc3cc(N)cc(c23)C1=O [amonafide]
inactive: 1 nM 4.04% | 8.33 nM 2.14% | 100 nM 1.57% | 833.33 nM 3.27% | 10000 nM -6.16%

C/C=C(/C)C(=O)O[C@H]1[C@H](OC(C)=O)[C@@]2(CO)C(CC1(C)C)C1=CCC3[C@@]4(C)CCC(O[C@@H]5O[C@H](C(=O)O)[C@@H](O[C@@H]6O[C@H](CO)[C@@H](O)[C@H](O)[C@H]6O)[C@H](O)[C@H]5O[C@@H]5O[C@H](CO)[C@@H](O)[C@H](O)[C@H]5O)[C@](C)(CO)C4CC[C@@]3(C)[C@]1(C)C[C@H]2O.C/C=C(\C)C(=O)O[C@H]1[C@H](OC(C)=O)[C@@]2(CO)C(CC1(C)C)C1=CCC3[C@@]4(C)CCC(O[C@@H]5O[C@H](C(=O)O)[C@@H](O[C@@H]6O[C@H](CO)[C@@H](O)[C@H](O)[C@H]6O)[C@H](O)[C@H]5O[C@@H]5O[C@H](CO)[C@@H](O)[C@H](O)[C@H]5O)[C@](C)(CO)C4CC[C@@]3(C)[C@]1(C)C[C@H]2O (stereo not given in full) [escin]
inactive: 1 nM -2.05% | 8.33 nM -1.77% | 100 nM -0.38% | 833.33 nM -4.84% | 10000 nM -27.8%

Cc1[nH]c(=O)c(C#N)cc1-c1ccncc1 [milrinone]
inactive: 1 nM 1.1% | 8.33 nM -2.54% | 100 nM -1.13% | 833.33 nM -1.41% | 10000 nM 0.27%

CN/C(=N\S(=O)(=O)c1ccc(Cl)cc1)N1C[C@H](c2ccccc2)C(c2ccc(Cl)cc2)=N1 (racemic)
inactive: 1 nM -2.29% | 8.33 nM -0.66% | 100 nM -0.25% | 833.33 nM 1.24% | 10000 nM -3.73%

CCn1cc(C(=O)O)c(=O)c2cc(F)c(N3CCN(C)CC3)cc21 [pefloxacin]
inactive: 1 nM 2.27% | 8.33 nM -0.13% | 100 nM 2.84% | 833.33 nM -0.06% | 10000 nM 1.98%

Cc1cccc(NC(=O)N[C@@H]2N=C(c3ccccc3)c3ccccc3N(C)C2=O)c1
inactive: 1 nM -0.47% | 8.33 nM 1.7% | 100 nM 0.28% | 833.33 nM 0.31% | 10000 nM 0.03%

N#CN=C(NCCCCCCOc1ccc(Cl)cc1)Nc1ccncc1
inactive: 1 nM 0.77% | 8.33 nM -0.03% | 100 nM -4.25% | 833.33 nM -15% | 10000 nM -17.4%

CN1c2c([nH]c(N)nc2=O)NC[C@@H]1CNc1ccc(C(=O)N[C@@H](CCC(=O)O)C(=O)O)cc1 [metafolin]
inactive: 1 nM 4.85% | 8.33 nM 2.72% | 100 nM 1.95% | 833.33 nM 0.81% | 10000 nM 2.93%

COc1ccc(-c2csc(NC(=O)[C@H]3CCCCN3S(=O)(=O)c3ccc(C)cc3)n2)cc1
inactive: 1 nM 0.8% | 8.33 nM 2.33% | 100 nM 1.23% | 833.33 nM 2.63% | 10000 nM 1.27%

COc1cc2c(cc1OC)[C@@H](Cc1cc(OC)c(OC)c(OC)c1)[N+](C)(CCCOC(=O)CC/C=C/CCC(=O)OCCC[N+]1(C)CCc3cc(OC)c(OC)cc3[C@H]1Cc1cc(OC)c(OC)c(OC)c1)CC2 (stereo not given in full) [mivacurium]
inactive: 1 nM -2.73% | 8.33 nM -1.95% | 100 nM 2.74% | 833.33 nM 3.32% | 10000 nM 0.83%

CCc1cc(C(N)=S)ccn1 [ethionamide]
inactive: 1 nM -1.54% | 8.33 nM 0.54% | 100 nM -0.38% | 833.33 nM -1.73% | 10000 nM 2.79%

Nc1ccc(S(=O)(=O)NC(=O)c2ccccc2)cc1 [sulfabenzamide]
inactive: 1 nM -2.34% | 8.33 nM -0.25% | 100 nM -1.3% | 833.33 nM -0.48% | 10000 nM -0.81%

Cn1ccc2cc3c(cc21)CCN3C(=O)Nc1cccnc1
inactive: 1 nM 1.1% | 8.33 nM 0.1% | 100 nM 1.8% | 833.33 nM 0.79% | 10000 nM 2.05%

CN1C(=O)CC[C@H]1c1cccnc1 [cotinine]
inactive: 1 nM -0.33% | 8.33 nM -1.5% | 100 nM -0.09% | 833.33 nM 0.39% | 10000 nM 0.17%

CCC(=N\O)/C(C)=C/c1ccc(F)cc1
inactive: 1 nM -0.84% | 8.33 nM -0.21% | 100 nM 0.55% | 833.33 nM -0.42% | 10000 nM -0.21%

CC(=O)NCCC(=O)N[C@@H](Cc1c[nH]cn1)C(=O)O [N-acetylcarnosine]
inactive: 1 nM 1.19% | 8.33 nM 1.23% | 100 nM -0.15% | 833.33 nM -2.97% | 10000 nM 4.18%

CNC(=O)Oc1ccccc1OC(C)C [propoxur]
inactive: 1 nM 2.55% | 8.33 nM 4.24% | 100 nM 3.02% | 833.33 nM 2.09% | 10000 nM 2.81%

CCCc1ccc(C(=O)O)cc1 [4-propylbenzoic-acid]
inactive: 1 nM -0.54% | 8.33 nM 0.51% | 100 nM -0.57% | 833.33 nM -0.84% | 10000 nM 1.58%

C[C@@]1(F)[C@H](O)[C@@H](CO)O[C@H]1n1ccc(N)nc1=O
inactive: 1 nM 0.11% | 8.33 nM -0.83% | 100 nM -0.8% | 833.33 nM 1.12% | 10000 nM 0.26%

O=C(NCC(=O)N1CC[C@H](N[C@H]2CC[C@@](O)(c3ccc(-c4ncccn4)cn3)CC2)C1)c1cccc(C(F)(F)F)c1
inactive: 1 nM -4.52% | 8.33 nM -2.69% | 100 nM 1.06% | 833.33 nM -0.75% | 10000 nM -0.61%
